# In the library only some 4.1% were active in any assay of this set; here they are far more common.
# MEKK2 WT-MEK5 = raises or lowers MEK5 binding to wildtype human MEKK2 PB1 domain; Q9Y2U5; bead flow cytometry, Alexa488-MEK5 binding to MEKK2 WT; actives lie on both sides; binding response (% of control), % at 10 µM; actives 1.1% (n = 290,000); AID 1531; in the data active = binding response below about 67% or above about 130%
# MEKK2mut PB1 HTS = signal of MEK5 binding to mutant human MEKK2 PB1 domain | bead flow cytometry, Alexa488-MEK5 binding to MEKK2 mutant | percent response, % at 10 µM | actives 0.35% (n = 290,000) | AID 1530; in the data active = percent response above about 24%, passing the limit was not always enough
# CHT allo act = allosterically activates the human high affinity choline transporter; Q9GZV3; actives 0.49% (n = 310,000); B-score at 10 µM; CHT-expressing cells, membrane potential dye, choline EC20; active compounds read high; LV-AA mutant CHT in HEK293 cells;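 active = initial fluorescence not abnormally high and integrated response B-score, plate-corrected, over 3 SD above library mean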
# Target sequence (Q9GZV3 whole entry, looked up): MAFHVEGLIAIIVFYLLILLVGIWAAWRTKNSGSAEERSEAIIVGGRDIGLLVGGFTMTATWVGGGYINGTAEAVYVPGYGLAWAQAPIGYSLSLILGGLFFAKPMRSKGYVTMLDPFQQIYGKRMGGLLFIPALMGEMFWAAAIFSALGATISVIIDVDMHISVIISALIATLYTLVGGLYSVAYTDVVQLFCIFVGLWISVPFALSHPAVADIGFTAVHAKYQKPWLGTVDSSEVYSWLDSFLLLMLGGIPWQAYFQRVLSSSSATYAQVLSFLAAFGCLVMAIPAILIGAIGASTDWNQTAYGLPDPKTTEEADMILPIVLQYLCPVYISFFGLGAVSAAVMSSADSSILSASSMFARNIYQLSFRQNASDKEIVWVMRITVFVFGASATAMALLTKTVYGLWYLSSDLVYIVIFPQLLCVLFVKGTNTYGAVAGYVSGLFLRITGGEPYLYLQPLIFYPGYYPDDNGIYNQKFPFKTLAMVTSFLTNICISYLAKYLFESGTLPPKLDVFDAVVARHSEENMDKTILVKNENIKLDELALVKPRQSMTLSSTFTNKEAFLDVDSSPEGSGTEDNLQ
# Mot1-301 SUMO = SUMOylation pathway inhibition by Mot1-301 growth rescue. AID 2716. growth rescue, % at 18.8 µM. S. cerevisiae Mot1-301 growth rescue, ATP luminescence, 38.5C; percent above DMSO median, 100 means doubled. actives 1% (n = 320,000);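 active = every valid replicate shows activation above 250% relative to neutral control wells; inactive = the rest, any valid replicate at or below 250%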
# CHT inh = inhibitors of human choline transporter CHT; CHT-expressing cells, membrane potential dye, choline response; active compounds read low; B-score at 10 µM; actives 0.86% (n = 310,000); AID 488975;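 active = B-score over 3 SD under the library average, and starting fluorescence ratio not unusually high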;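 also: choline stimulus applied at its EC90 after an EC20 pre-addition; B-score computed on integrated fluorescence ratio after choline addition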
# MEKK3 PB1 HTS = modulators (inhibitors or enhancers) of MEK5 binding to human MEKK3 PB1 domain | Q99759 | bead-based flow cytometry, Alexa488-MEK5 binding to MEKK3; actives lie on both sides; 0 = blocked by unlabeled MEK5, 100 = vehicle | binding response (% of control), % at 10 µM | actives 1.4% (n = 290,000);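 active = binding response more than 3 SD above or below the average of its plate-row segment, actives on both sides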;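 also: Alexa488 bead fluorescence after subtracting the streptavidin-only scavenger bead signal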
# CHT block conf = confirmation of human choline transporter CHT inhibitors | shares compounds with CHT inh | CHT-expressing cells, choline membrane potential dye; LV-to-AA substituted CHT, HEK293 cells | CHT activity remaining % of control (active compounds read low), % at 10 µM | actives 70% (n = 2,400) | AID 493221;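 active = choline transporter activity left, mean of duplicates at 10 µM, below buffer-only control mean minus 3 SD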;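 also: depolarization triggered by choline at its EC90 following an EC20 pre-addition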
# HEK293 MPD ctr = counter-screen for CHT inhibitors: effect in parental HEK293 cells. membrane potential dye, choline response; active = decrease or increase beyond buffer ±3SD. shares compounds with CHT inh. membrane potential ratio readout (active if shifted either direction beyond buffer ±3SD; no single direction) at 10 µM. actives 4% (n = 2,400);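 also: parental cells lack the transporter so any hit is non-specific; ratio is peak minus trough fluorescence over baseline after EC90 choline challenge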
# Hits are given with their value; . = inactive; / = not tested or not shown.
SMILES,MEKK2 WT-MEK5,MEKK2mut PB1 HTS,CHT allo act,Mot1-301 SUMO,CHT inh,MEKK3 PB1 HTS,CHT block conf,HEK293 MPD ctr
Cc1nc(C(=O)N2CCCC(Nc3ccc(C)c(C)c3)C2)cs1 (configuration not stated),.,.,.,.,.,.,/,/
CCCC(=Nc1ccccc1OC)C1=C(O)CC(c2ccccc2)CC1=O (configuration not stated),.,.,.,.,.,.,/,/
COCCNC(=S)N1CCN(S(C)(=O)=O)CC1,.,.,.,.,.,.,/,/
COc1ccc(C(=O)N2CCCCCC2)cc1OC1CCN(C(C)C)CC1,.,.,.,.,-5,.,44.8%,.
COc1ccc(C(=O)C[n+]2cccc(C)c2)cc1,.,.,.,.,-8.5,.,6.4%,.
COc1ccc(CCN(C)C(=O)c2ccc(COc3ccccc3)o2)cc1OC,.,.,.,.,-6.9,.,55%,.
CCCCn1nc2cc(C(=O)NCCc3cccs3)ccc2c1OCC,.,.,.,.,-9.2,.,24%,.
Cc1oc(C(=O)O)cc1COc1ccc2c3c(c(=O)oc2c1C)CCC3,.,.,.,.,-6.6,.,43%,.
COc1cc2c(cc1OC)C(c1ccc(-c3ccc(Cl)cc3Cl)o1)=NCC2,/,/,.,.,.,/,/,/
O=C1c2ccc3c4c(ccc(c24)C(=O)N1CCCCO)C(=O)N(CCCCO)C3=O,.,.,/,/,/,.,/,/
CCn1c(SCc2nc(-c3ccc(OC)c(OC)c3)no2)nnc1-c1cccs1,.,.,.,.,-8.64,.,41.7%,.
CCCCCn1c(CN2CCCCC2C)nc2c1c(=O)n(C)c(=O)n2C (configuration not stated),.,.,.,.,-5.04,.,44.8%,.
CCOc1cccc(-c2nn(-c3ccccc3)cc2/C=C(/C#N)C(=O)NCCCn2ccnc2)c1,.,.,.,.,-9.2,.,61%,.
NC(=O)Cn1c(-c2nonc2N)nc2ccccc21,.,.,.,.,.,.,/,/
COc1ccccc1CNS(=O)(=O)c1c(C)[nH]c(C)c1C(=O)N1CCCC1,.,.,.,.,.,.,/,/
CC(CN1CCN(C)CC1)OC(=O)c1ccccc1Cl (configuration not stated),/,/,.,346,-8.3,/,12%,.
Cc1ccc2nsnc2c1NC(=O)COc1ccccc1F,.,.,.,.,.,.,/,/
Cc1cc(C(=O)CSc2n[nH]c(N)n2)c(C)n1-c1ccc(F)cc1,.,.,.,.,-8.2,.,71%,.
O=C(Nc1ccnn1C1CCN(C2CCCC2)CC1)c1ccccc1,.,.,.,.,.,.,/,/
Cn1cccc1C(=O)NC(=O)COC(=O)CNC(=O)CNC(=O)c1ccc(Cl)cc1Cl,.,.,.,.,.,.,/,/
CCOC(=O)C1CCN(C(=O)CN(c2ccc(Cl)c(C(F)(F)F)c2)S(C)(=O)=O)CC1,.,.,.,.,-6.4,.,.,.
Cc1ccc(NCc2nnc(SC(C)C(=O)N/N=C/c3ccc(C)o3)n2-c2ccccc2)cc1 (configuration not stated),.,.,.,/,.,.,/,/
O=C(COc1ccccc1-c1ccccc1)NNC(=O)NC1CCCCC1,.,.,.,.,-6.3,.,34%,.
Cn1c(=O)c(Nc2ccc(O)cc2)c2c3c(cccc31)C(=O)c1ccccc1-2,.,.,.,.,-16,.,9.4%,.
N#Cc1c(N)nc(SCc2ccccn2)c(C#N)c1-c1cccs1,.,.,.,.,-7.3,.,49.3%,.
SMILES,MEKK2 WT-MEK5,MEKK2mut PB1 HTS,CHT allo act,Mot1-301 SUMO,CHT inh,MEKK3 PB1 HTS,CHT block conf,HEK293 MPD ctr
Clc1ccc(-c2cn(-c3ccc(Cl)cc3)c3[n+]2CCCCC3)cc1,.,.,.,.,.,.,/,/
N#CC(C#N)=C1NC2(CCCC2)Cc2ccccc21,.,.,.,.,.,.,/,/
CC(Cc1ccccc1)NC(=O)c1ccc([N+](=O)[O-])cc1 (configuration not stated),.,.,.,/,.,.,/,/
COc1ccccc1CCNC(=O)c1ccc(OC)c(OC2CCN(C(C)C)CC2)c1,.,.,.,.,-12,.,8.6%,.
CCOc1ccccc1NC(=O)CSc1nc2ccccc2nc1N1CCCC1,.,.,.,.,-5.5,.,.,.
Cc1ccc(NC(=O)CN2C(=O)NC3(CCc4ccccc43)C2=O)cc1Cl (configuration not stated),.,.,.,.,-11,.,34%,.
COc1ccc(OCC(=O)N/N=C/C=C/c2ccccc2)cc1,.,.,.,.,-7.9,.,69%,.
CC(OC(=O)CCN1C(=O)c2cccc([N+](=O)[O-])c2C1=O)C(=O)Nc1cc(Cl)cc(Cl)c1 (configuration not stated),.,.,.,.,-6.6,.,60%,.
O=C(O)CCn1c(SCCc2ccccc2)nc2ccccc21,/,/,.,.,.,/,/,/
C=CCn1c(=O)c(C(=O)NCc2ccc3c(c2)OCO3)c(O)c2cc(OC)c(OC)cc21,.,.,.,.,.,.,/,/
COc1ccc(C(=O)NC(=S)NNC(=O)c2cccc(C)c2)cc1,/,/,.,.,-7.8,/,.,.
CCCCc1ccc(NC(=S)NCC2CCCO2)cc1 (configuration not stated),.,.,.,.,-10.7,.,49.0%,.
Cc1ccnc(Cc2ccccc2)n1,.,.,.,.,.,.,/,/
COCCCn1c(=O)c2ccccc2n(Cc2ccc(C)cc2)c1=O,.,.,.,.,.,.,/,/
O=C(NCCCN1CCOCC1)c1ccc(Sc2cccc(Cl)c2)c([N+](=O)[O-])c1,.,.,.,.,.,.,/,/
O=C1OCCC1Sc1nc2ccccc2n1-c1ccccc1 (configuration not stated),.,.,.,.,-5.8,.,.,.
O=C(NNc1nc(-c2ccccc2)cs1)c1ccc(F)cc1,.,.,.,.,-5.2,.,71%,.
CCOc1cc(N2CCOCC2)c(OCC)cc1NC(=O)Cc1ccccc1,.,.,.,.,-8.6,.,57%,.
O=C(Nc1ccccc1)c1cc(Cl)nc2ccccc12,.,.,.,.,.,.,/,/
COc1ccc(C(=O)N/C(=C\c2ccccc2)C(=O)Nc2ccccc2C(=O)O)cc1,/,/,.,.,.,/,/,/
COC(=O)c1ccc(C2NC(=S)N(c3ccccc3)C(C)=C2C(=O)Nc2ccccc2OC)cc1 (configuration not stated),.,.,.,.,.,.,/,/
O=C(OCC(=O)N1CCCc2ccccc21)c1cnc(Cl)c(Cl)c1,.,.,.,.,-5.7,.,.,.
